Of roughly 7,900 targets only a part is listed; those with a hit were picked by preference. About 0.6% of all pairs of compound and target were hits.
Key:
Assay in all cases: log2 fold change, soluble protein after heating vs DMSO (PISA); higher = thermal stabilisation; K562 cells, 10 uM, 30 min; active = over 0.2 and 3.5 SD of the protein, either way, in both replicates (recomputed)
[1] = compound: CC[C@@H]1C(=O)N(C)c2cnc(Nc3ccc(C(=O)NC4CCN(C)CC4)cc3OC)nc2N1C1CCCC1
Method in brief: (§1)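 Soluble protein was quantified by TMTpro 16plex LC-MS/MS after channel sums were equalised. It was obtained as the supernatant after 21,000xg for 90 min from pooled aliquots of K562 cells (2×10^6 cells/mL, 10 μM compound, 30 min) heated for 3 min across 48°C-58°C and extracted in PBS with 0.5% NP-40 at 4°C. Thermal stability values are relative to control samples and come from duplicates. They are given as log2 fold changes.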

volasertib = compound: CC[C@@H]1C(=O)N(C)c2cnc(Nc3ccc(C(=O)N[C@H]4CC[C@H](N5CCN(CC6CC6)CC5)CC4)cc3OC)nc2N1C(C)C [volasertib]
Method in brief: as §1

[2] = compound: CC[C@H](C)N1C=C(C2=C(C=C(C=C21)C3=CN=C(C=C3)N4CCNCC4)C(=O)NCC5=C(C=C(NC5=O)C)C)C
Method in brief: as §1

epoxomicin = compound: CC[C@H](C)[C@@H](C(=O)N[C@@H]([C@@H](C)O)C(=O)N[C@@H](CC(C)C)C(=O)[C@]1(CO1)C)NC(=O)[C@H]([C@@H](C)CC)N(C)C(=O)C [epoxomicin]
Method in brief: as §1

[3] = compound: CCn1c(C(=O)N(C2CC2)C2CC2)cc2c3c(ncn3C)c(Nc3cc(C)n(C)n3)nc21
Method in brief: as §1

[4] = compound: CCn1cc(-c2ccnc3[nH]c(-c4cccc(CN(C)C)c4)cc23)c(-c2ccc(NC(=O)N(C)C)cc2)n1
Method in brief: as §1

[5] = compound: CN(C)CC(=O)Nc1ccc2[nH]c(=O)c3ccccc3c2c1
Method in brief: as §1

rosiglitazone = compound: CN(CCOC1=CC=C(C=C1)C[C@H]2C(=O)NC(=O)S2)C3=CC=CC=N3 (racemic) [rosiglitazone]
Method in brief: as §1

[6] = compound: CN1C2=C(C3=C1C(=O)N(N=C3)CC4=CC(=CC=C4)N)SC(=C2)S(=O)C
Method in brief: as §1

[7] = compound: CN1CCC(CNc2ccc3ncc(-c4cccc(OC(F)(F)F)c4)n3n2)CC1
Method in brief: as §1

saracatinib = compound: CN1CCN(CCOc2cc(OC3CCOCC3)c3c(Nc4c(Cl)ccc5c4OCO5)ncnc3c2)CC1 [saracatinib]
Method in brief: as §1

sotrastaurin = compound: CN1CCN(c2nc(C3=C(c4c[nH]c5ccccc45)C(=O)NC3=O)c3ccccc3n2)CC1 [sotrastaurin]
Method in brief: as §1

alvocidib = compound: CN1CC[C@H](c2c(O)cc(O)c3c(=O)cc(-c4ccccc4Cl)oc23)[C@H](O)C1 [alvocidib]
Method in brief: as §1

Tubastatin A = compound: CN1CCc2c(c3ccccc3n2Cc2ccc(C(=O)NO)cc2)C1 [Tubastatin A]
Method in brief: as §1

[8] = compound: CNC(=O)C1=CC=CC=C1NC2=NC(=NC=C2Cl)NC3=C(C=C(C=C3)N4CCOCC4)OC
Method in brief: as §1

defactinib = compound: CNC(=O)c1ccc(Nc2ncc(C(F)(F)F)c(NCc3nccnc3N(C)S(C)(=O)=O)n2)cc1 [defactinib]
Method in brief: as §1

rucaparib = compound: CNCc1ccc(-c2[nH]c3cc(F)cc4c3c2CCNC4=O)cc1 [rucaparib]
Method in brief: as §1

[9] = compound: CNc1nc(-c2ccc3c(N)n[nH]c3c2)cc(N2C[C@@H](C(=O)NC3CCCCC3)CC[C@H]2C)n1
Method in brief: as §1

encorafenib = compound: COC(=O)N[C@@H](C)CNc1nccc(-c2cn(C(C)C)nc2-c2cc(Cl)cc(NS(C)(=O)=O)c2F)n1 [encorafenib]
Method in brief: as §1

[10] = compound: COC(=O)[C@H](CCSC)NC(=O)C1=C(C=C(C=C1)NC[C@H](CS)N)C2=CC=CC=C2
Method in brief: as §1

Measured: log2 fold change

CUEDC2 (UniProt Q9H467)
Sequence of UniProt Q9H467 (Q9H467 whole entry, looked up): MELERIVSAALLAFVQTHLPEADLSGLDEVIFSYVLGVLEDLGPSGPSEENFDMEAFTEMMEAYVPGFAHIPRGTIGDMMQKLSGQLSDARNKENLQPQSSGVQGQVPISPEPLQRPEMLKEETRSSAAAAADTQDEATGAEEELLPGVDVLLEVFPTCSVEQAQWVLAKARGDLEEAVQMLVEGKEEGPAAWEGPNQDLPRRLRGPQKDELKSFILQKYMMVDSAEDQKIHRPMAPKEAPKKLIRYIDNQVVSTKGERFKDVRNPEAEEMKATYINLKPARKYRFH
inactive: [1] -0.044 | volasertib -0.133 | [2] 0.033 | epoxomicin 0.118 | [3] -0.01 | [4] -0.001 | [5] -0.01 | rosiglitazone 0.105 | [6] -0.038 | [7] -0.067 | saracatinib -0.003 | sotrastaurin -0.045 | alvocidib -0.089 | Tubastatin A 0.197 | [8] -0.036 | defactinib -0.067 | rucaparib -0.033 | encorafenib 0.071 | [10] 0.016
active: [9] -0.338

CTSV (UniProt O60911)
Sequence of UniProt O60911 (O60911 whole entry, looked up): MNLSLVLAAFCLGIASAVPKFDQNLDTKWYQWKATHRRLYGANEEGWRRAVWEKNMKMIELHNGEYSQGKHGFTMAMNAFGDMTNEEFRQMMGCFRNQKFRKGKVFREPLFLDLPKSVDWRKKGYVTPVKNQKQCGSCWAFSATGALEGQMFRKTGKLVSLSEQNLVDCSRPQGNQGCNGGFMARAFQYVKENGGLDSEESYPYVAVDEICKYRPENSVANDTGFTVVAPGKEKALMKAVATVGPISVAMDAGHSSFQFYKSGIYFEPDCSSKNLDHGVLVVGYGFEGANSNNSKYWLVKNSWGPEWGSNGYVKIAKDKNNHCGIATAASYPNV
active: [1] -0.719 | volasertib -0.993 | [7] -1.29
inactive: [2] -0.054 | epoxomicin -0.007 | [3] 0.033 | [4] 0.084 | [5] 0.012 | rosiglitazone -0.013 | [6] -0.081 | saracatinib -0.049 | sotrastaurin 0.195 | alvocidib 0.012 | Tubastatin A 0.016 | [8] 0.048 | defactinib 0.011 | rucaparib -0.056 | [9] 0.062 | encorafenib 0 | [10] 0.02

ERLIN1 (UniProt O75477)
Sequence of UniProt O75477 (O75477 whole entry, looked up): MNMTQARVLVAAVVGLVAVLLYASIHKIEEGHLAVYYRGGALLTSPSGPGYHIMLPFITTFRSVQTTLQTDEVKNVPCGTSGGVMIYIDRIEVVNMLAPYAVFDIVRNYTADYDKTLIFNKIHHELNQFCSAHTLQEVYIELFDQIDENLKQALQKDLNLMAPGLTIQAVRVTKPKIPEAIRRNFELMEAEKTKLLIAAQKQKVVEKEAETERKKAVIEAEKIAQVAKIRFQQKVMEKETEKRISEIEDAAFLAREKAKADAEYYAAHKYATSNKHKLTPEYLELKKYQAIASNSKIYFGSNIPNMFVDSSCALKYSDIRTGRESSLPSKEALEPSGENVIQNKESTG
inactive: [1] -0.01 | volasertib -0.025 | [2] 0.07 | epoxomicin 0.018 | [3] 0.01 | [4] 0.057 | [5] 0.003 | rosiglitazone 0.016 | [6] 0.095 | [7] 0.116 | saracatinib 0 | sotrastaurin -0.072 | alvocidib 0.023 | Tubastatin A 0.029 | [8] -0.06 | defactinib 0.028 | rucaparib 0.072 | [9] -0.004 | encorafenib 0.105 | [10] -0.024

EXOC8 (UniProt Q8IYI6)
Sequence of UniProt Q8IYI6 (Q8IYI6 whole entry, looked up): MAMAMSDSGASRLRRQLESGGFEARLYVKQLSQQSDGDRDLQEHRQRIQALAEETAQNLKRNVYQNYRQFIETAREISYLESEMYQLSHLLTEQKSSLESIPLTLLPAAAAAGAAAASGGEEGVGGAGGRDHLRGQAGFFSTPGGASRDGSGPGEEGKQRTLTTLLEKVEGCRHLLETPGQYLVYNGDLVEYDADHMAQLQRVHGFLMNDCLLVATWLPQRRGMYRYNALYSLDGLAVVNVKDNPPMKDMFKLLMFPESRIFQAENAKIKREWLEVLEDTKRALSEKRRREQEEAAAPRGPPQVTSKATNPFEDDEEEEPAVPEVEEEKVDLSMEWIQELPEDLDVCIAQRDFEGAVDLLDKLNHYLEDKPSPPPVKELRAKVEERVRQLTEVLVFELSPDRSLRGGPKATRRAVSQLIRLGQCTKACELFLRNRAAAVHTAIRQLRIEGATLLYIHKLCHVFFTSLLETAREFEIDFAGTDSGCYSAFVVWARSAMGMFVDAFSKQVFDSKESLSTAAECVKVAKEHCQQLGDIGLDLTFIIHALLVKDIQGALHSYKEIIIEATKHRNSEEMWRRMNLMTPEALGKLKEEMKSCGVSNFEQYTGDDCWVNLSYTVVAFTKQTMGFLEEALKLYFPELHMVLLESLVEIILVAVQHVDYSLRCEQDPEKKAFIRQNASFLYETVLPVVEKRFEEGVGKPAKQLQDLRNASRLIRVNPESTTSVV
active: volasertib -0.367 | [7] -0.295
inactive: [1] -0.212 | [2] 0.045 | epoxomicin -0.004 | [3] -0.088 | [4] 0.003 | [5] 0.073 | rosiglitazone 0.05 | [6] 0.009 | saracatinib -0.015 | sotrastaurin -0.196 | alvocidib -0.031 | Tubastatin A -0.012 | [8] 0.056 | defactinib -0.069 | rucaparib 0.016 | [9] 0.112 | encorafenib 0.094 | [10] -0.047

EIF4E isoform 2 (UniProt P06730)
Sequence of UniProt P06730 (P06730 whole entry, looked up): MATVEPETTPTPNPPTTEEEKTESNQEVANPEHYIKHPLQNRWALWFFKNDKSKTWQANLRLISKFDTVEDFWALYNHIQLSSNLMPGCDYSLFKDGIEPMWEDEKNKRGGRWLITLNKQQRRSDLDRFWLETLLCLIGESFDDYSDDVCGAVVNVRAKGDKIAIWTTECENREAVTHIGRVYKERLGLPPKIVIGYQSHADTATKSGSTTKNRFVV
inactive: [1] -0.012 | volasertib -0.044 | [2] 0.021 | epoxomicin 0.053 | [3] -0.01 | [4] -0.061 | [5] 0.036 | rosiglitazone -0.017 | [6] -0.146 | [7] 0.199 | saracatinib 0.04 | sotrastaurin 0.189 | alvocidib -0.027 | Tubastatin A -0.085 | [8] 0 | defactinib -0.012 | rucaparib 0.008 | [9] 0.133 | encorafenib -0.023 | [10] -0.072

FAM3A (UniProt P98173)
Sequence of UniProt P98173 (P98173 whole entry, looked up): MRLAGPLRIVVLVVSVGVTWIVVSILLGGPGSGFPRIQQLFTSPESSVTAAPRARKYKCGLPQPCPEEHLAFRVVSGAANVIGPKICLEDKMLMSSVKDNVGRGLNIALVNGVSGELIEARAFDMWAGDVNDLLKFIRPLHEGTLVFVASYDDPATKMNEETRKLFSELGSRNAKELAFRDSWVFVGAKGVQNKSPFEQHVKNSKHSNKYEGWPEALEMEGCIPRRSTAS
inactive: [1] 0.024 | volasertib -0.11 | [2] -0.02 | epoxomicin 0.029 | [3] 0.085 | [4] 0.066 | [5] 0.019 | rosiglitazone 0.101 | [6] -0.023 | [7] -0.128 | saracatinib 0.038 | sotrastaurin 0.001 | alvocidib -0.027 | Tubastatin A 0.045 | [8] 0.065 | defactinib -0.035 | rucaparib 0.017 | [9] 0.075 | encorafenib 0.118 | [10] -0.041

DNAJB1 (UniProt P25685)
Sequence of UniProt P25685 (P25685 whole entry, looked up): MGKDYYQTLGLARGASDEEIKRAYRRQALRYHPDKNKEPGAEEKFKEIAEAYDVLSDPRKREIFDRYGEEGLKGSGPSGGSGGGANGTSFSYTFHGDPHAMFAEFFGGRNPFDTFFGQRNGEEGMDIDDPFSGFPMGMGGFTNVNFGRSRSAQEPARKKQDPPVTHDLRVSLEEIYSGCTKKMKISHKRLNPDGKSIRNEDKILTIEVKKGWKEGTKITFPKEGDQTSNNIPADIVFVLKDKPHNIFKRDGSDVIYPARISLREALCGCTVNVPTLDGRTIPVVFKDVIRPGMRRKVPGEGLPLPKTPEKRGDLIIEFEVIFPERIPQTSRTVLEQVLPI
active: volasertib -0.222
inactive: [1] 0.011 | [2] 0.064 | epoxomicin -0.041 | [3] -0.022 | [4] -0.026 | [5] -0.01 | rosiglitazone 0.02 | [6] -0.064 | [7] -0.042 | saracatinib -0.003 | sotrastaurin -0.03 | alvocidib -0.094 | Tubastatin A -0.001 | [8] -0.011 | defactinib -0.05 | rucaparib -0.025 | [9] -0.033 | encorafenib -0.009 | [10] -0.017

ERCC2 (UniProt P18074)
Sequence of UniProt P18074 (P18074 whole entry, looked up): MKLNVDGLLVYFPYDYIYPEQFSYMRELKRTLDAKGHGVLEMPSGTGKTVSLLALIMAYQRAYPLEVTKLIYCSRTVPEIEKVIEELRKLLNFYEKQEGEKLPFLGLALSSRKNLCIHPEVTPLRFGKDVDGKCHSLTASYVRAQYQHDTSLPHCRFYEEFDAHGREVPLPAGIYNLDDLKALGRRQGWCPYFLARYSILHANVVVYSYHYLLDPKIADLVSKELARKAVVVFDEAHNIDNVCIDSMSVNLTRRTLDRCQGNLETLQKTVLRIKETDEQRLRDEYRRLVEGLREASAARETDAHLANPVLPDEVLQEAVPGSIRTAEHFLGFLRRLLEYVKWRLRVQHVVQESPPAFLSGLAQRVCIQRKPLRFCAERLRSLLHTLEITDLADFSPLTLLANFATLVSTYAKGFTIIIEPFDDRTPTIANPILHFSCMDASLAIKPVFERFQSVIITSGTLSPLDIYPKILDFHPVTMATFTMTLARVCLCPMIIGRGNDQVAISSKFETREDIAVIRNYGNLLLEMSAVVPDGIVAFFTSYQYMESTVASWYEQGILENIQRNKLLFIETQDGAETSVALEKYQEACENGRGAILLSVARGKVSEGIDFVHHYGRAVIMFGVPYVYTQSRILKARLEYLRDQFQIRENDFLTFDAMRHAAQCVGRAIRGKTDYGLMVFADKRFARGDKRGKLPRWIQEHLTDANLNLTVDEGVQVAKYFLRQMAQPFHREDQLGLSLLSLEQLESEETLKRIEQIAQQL
inactive: [1] -0.015 | volasertib -0.258 | [2] 0.043 | [3] 0.003 | [4] -0.076 | [5] -0.019 | rosiglitazone 0.007 | [6] 0.013 | [7] -0.153 | saracatinib -0.016 | sotrastaurin -0.035 | alvocidib -0.062 | Tubastatin A 0.051 | [8] -0.01 | defactinib -0.094 | rucaparib -0.013 | [9] -0.027 | encorafenib 0.177 | [10] -0.005
active: epoxomicin 0.326

EEF2K (UniProt O00418)
Sequence of UniProt O00418 (O00418 whole entry, looked up): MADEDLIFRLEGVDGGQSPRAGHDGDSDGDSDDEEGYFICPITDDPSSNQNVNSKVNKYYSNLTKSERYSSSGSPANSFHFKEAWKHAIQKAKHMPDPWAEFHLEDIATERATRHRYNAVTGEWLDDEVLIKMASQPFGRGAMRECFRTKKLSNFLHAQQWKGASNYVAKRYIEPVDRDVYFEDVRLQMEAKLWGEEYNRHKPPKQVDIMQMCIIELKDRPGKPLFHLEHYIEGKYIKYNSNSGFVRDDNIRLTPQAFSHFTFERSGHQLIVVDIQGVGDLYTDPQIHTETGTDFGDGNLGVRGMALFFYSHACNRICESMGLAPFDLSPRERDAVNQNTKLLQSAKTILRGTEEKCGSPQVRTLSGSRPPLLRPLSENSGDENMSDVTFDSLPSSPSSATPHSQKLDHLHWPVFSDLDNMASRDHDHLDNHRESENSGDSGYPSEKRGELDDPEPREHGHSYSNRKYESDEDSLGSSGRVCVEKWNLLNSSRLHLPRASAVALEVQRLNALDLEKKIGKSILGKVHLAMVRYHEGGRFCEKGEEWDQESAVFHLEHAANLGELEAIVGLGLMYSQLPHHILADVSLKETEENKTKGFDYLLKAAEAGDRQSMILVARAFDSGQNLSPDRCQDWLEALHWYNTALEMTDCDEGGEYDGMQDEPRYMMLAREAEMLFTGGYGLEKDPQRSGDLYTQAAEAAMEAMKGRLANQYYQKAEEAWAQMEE
inactive: [1] -0.046 | volasertib -0.395 | epoxomicin 0.093 | [3] 0.102 | [4] 0.028 | [5] 0.096 | [7] -0.188 | alvocidib 0.194 | [8] 0.064 | defactinib -0.021 | rucaparib 0.1 | encorafenib -0.036 | [10] -0.266
